FadD28 binding = inhibitors of Mycobacterium tuberculosis FadD28 bisubstrate binding | FadD28 bisubstrate probe binding, fluorescence polarization | actives 0.22% (n = 360,000) | inhibition, % at 12.5 µM; in the data active = inhibition above about 8.5%, passing the limit was not always enough
GDH-TPI counter-1 = GDH-TPI coupled enzyme inhibition counter-screen. GDH-TPI coupled enzyme counterscreen, NADH absorbance. inhibition, % at 4.8 µM. actives 1.2% (n = 360,000). AID 588335; in the data active = inhibition above about 30%;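 note: 0% = DMSO wells and 100% = wells lacking the enzyme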
FBA Mtb inh = Mtb fructose-bisphosphate aldolase inhibition | purified M. tuberculosis FBA, fluorescence read-out | P9WQA3 | inhibition, % at 1 µM | actives 2.3% (n = 360,000);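 note: 0% = vehicle and 100% = reference inhibitor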
Rv3671c protease = inhibitors of M. tuberculosis serine protease Rv3671c. inhibition, % at 5.96 µM. actives 0.048% (n = 320,000); in the data active = inhibition above about 38%;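 note: extracellular domain of Rv3671c used as enzyme; 0% = enzyme with DMSO and 100% = no enzyme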
Mtb hypoxia rep = Mtb hypoxia fluorescent reporter inhibition; M. tuberculosis hypoxia-regulated fluorescent reporter, fluorescence; fluorescence inhibition, % (test concentration not listed); actives 0.1% (n = 300,000); AID 1159583; in the data active = fluorescence inhibition mostly above about 23%, no sharp cut-off; inactive = mostly below about 17%
Mtb UGM inh = inhibitors of M. tuberculosis UDP-galactopyranose mutase; AID 504406; actives 0.06% (n = 320,000); purified UGM, fluorescence polarization probe displacement; inhibition, % at 10 µM; P9WIQ1; in the data active = inhibition above about 10%, passing the limit was not always enough
Target sequence (P9WIQ1 whole entry, looked up): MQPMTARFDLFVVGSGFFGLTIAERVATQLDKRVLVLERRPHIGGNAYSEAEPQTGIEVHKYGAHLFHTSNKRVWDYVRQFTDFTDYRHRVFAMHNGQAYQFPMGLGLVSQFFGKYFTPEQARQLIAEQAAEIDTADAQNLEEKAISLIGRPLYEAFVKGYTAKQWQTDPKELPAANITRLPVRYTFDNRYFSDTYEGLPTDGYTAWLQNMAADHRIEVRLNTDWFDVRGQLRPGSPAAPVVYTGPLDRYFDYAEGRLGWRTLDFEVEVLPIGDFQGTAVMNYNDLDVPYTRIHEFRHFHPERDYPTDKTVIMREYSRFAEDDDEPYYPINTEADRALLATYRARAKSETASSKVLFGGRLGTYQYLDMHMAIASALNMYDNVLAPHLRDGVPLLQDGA
Mtb FBA confirm = Mtb FBA inhibition, confirmed. actives 78% (n = 5,600). shares compounds with FBA Mtb inh. AID 651616. purified M. tuberculosis FBA, fluorescence read-out. inhibition, % at 1 µM;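 note: 0% = vehicle wells and 100% = reference inhibitor wells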
GDH-TPI counter-2 = inhibits GDH-TPI coupling enzymes, flagging Mtb FBA hits | shares compounds with FBA Mtb inh | GDH-TPI coupled enzyme counterscreen, fluorescence | inhibition, % at 1 µM | actives 81% (n = 5,600) | AID 652141; in the data active = inhibition above about 10%
The depositor's hits bear a star; ? = inconclusive; · = no result shown; + = active, no number. In the library only some 3.5% were active in any assay of this set; here they are far more common. Cut-off read from the data, not from the text of the source, unless noted: active = inhibition above about 27%; inactive = the rest.

SMILES | FadD28 binding | GDH-TPI counter-1 | FBA Mtb inh | Rv3671c protease | Mtb hypoxia rep | Mtb UGM inh | Mtb FBA confirm | GDH-TPI counter-2
O=C(NC1CCS(=O)(=O)C1)c1cc2c(=O)n3ccccc3nc2n1Cc1ccccc1 (centres undefined) | -3.2 | 22.1 | 102.0* | · | · | · | + | 195.6*
O=C(O)CC/C(=C\c1ccc(N2CCCC2)c([N+](=O)[O-])c1)c1nc2ccccc2s1 | ? | 18.2 | -5.1 | 3.0 | 6.8 | -0.5 | · | ·
CC(=NNC(=O)c1c(C)nc2ccccn12)c1cccc([N+](=O)[O-])c1 | · | · | · | · | -8.4 | · | · | ·
CCCC(=O)Nc1cc(-c2nc3ncccc3o2)ccc1C | 0.7 | 11.5 | 60.4* | -0.1 | 24.5 | 2.2 | 98.6* | 64.9*
CCN1CCc2c(sc3c2c(NCc2ccco2)nc2nnnn23)C1 | -3.1 | 7.5 | 64.2* | 4.5 | 1.8 | 5.3 | 8.7 | -2.2
Cc1c(C)c2ccc(OC(C)C(=O)NC3CCN(Cc4ccccc4)CC3)cc2oc1=O (centres undefined) | -3.3 | -7.0 | 83.6* | -1.9 | 5.9 | 2.6 | 7.8 | -3.0
CC1CCN(Cc2c(C(=O)NN=Cc3ccc(C(C)C)cc3)nnn2-c2nonc2N)CC1 | · | · | · | · | 2.8 | · | · | ·
Nc1ccc(-c2nc3ncccc3o2)c(Cl)c1 | -0.8 | 47.1* | 91.5* | -1.6 | -3.4 | 2.9 | 0.9 | 2.9
CC(C)=CCOc1ccc2ccc(=O)oc2c1 | -3.8 | 7.8 | 65.3* | 4.6 | · | -0.2 | 59.5* | 49.9*
CCOC(=O)c1cc(-c2ccc(OC(F)F)cc2)nc2c1c(=O)[nH]c(=O)n2C | -1.3 | 9.6 | 50.0* | -14.3 | · | -1.6 | 159.1* | 130.0*
Cc1c(C(=O)Nc2ccc(F)cc2)c2ccccn2c1CCc1ccncc1 | 1.6 | 19.5 | 32.1* | -9.8 | 13.3 | 1.6 | + | +
CCOC(=O)C1(C)CCCN(C(=O)c2cc(F)cc(F)c2)C1 (centres undefined) | -3.8 | -6.4 | -1.1 | · | · | · | · | ·
COC(=O)C1=C(c2ccc(S(C)(=O)=O)cc2)CC2CCC1N2C(=O)NCc1cccc2ccccc12 (centres undefined) | · | · | · | · | 4.5 | · | · | ·
N#C/C(=C\c1cccc(Cl)c1)c1n[nH]c(Cn2cncn2)n1 | -1.2 | 4.6 | 38.9* | 1.8 | · | 1.6 | 56.7* | 43.1*
NNc1ccc2c(C(F)(F)F)cc(C(F)(F)F)nc2n1 | -0.4 | 6.2 | 29.7* | 2.6 | 12.2 | 1.7 | 80.0* | 61.8*
CC(C)C(C(=O)NC(C)(C)C)N1C(=O)c2ccccc2C1=O (centres undefined) | -4.2 | 3.4 | 0.9 | -0.9 | 15.6 | -2.3 | · | ·
O=C(CCCN1C(=O)c2cccc3cccc(c23)C1=O)NC1CCS(=O)(=O)C1 (centres undefined) | -2.5 | 9.3 | 39.7* | 3.3 | -2.5 | 0.2 | 56.2* | 56.5*
Cc1cc(=O)[nH]c(NN=Cc2cccc(Br)c2)n1 | · | · | · | · | 9.8 | · | · | ·
COc1ccc2oc(C(=O)OCC(=O)N3CCCCC3)c(C)c2c1 | -1.9 | 3.5 | 37.5* | -3.4 | 2.1 | -1.6 | 125.2* | 113.1*
Cc1c(C=NO)c2ccccn2c1C=O | · | · | · | · | -2.0 | · | · | ·
CCCCS(=O)(=O)Nc1ccc2ncn(C)c(=O)c2c1 | -4.5 | 0.7 | 35.3* | -1.9 | 15.8 | 0.6 | -2.8 | -4.6
CC[C@]12C(=O)N(C)CC(C3C(=O)N(Cc4ccccc4)C(=O)C31)N2C(=O)c1ccc(Br)cc1 (some centres undefined) | · | · | · | · | 5.1 | · | · | ·
Cc1c(C)c2c(OCC(=O)NCC(O)c3ccccc3)cc3c(c2oc1=O)CCC(C)(C)O3 (centres undefined) | -0.7 | 14.7 | 19.2 | -5.2 | · | 2.3 | · | ·
Cc1ccc(-c2nc3cc(NC(=O)C(C)C)ccc3o2)cc1C | -2.2 | 17.8 | 44.9* | 0.2 | -18.0 | -1.4 | 50.4* | 34.7*
CCOC(=O)C1C2COc3ccccc3C2N2C(=O)c3cc(OC)ccc3NC(=O)[C@@]12C (some centres undefined) | · | · | · | · | 7.3 | · | · | ·
O=[N+]([O-])c1cc(Br)cc(C=Nn2cnnc2)c1O | · | · | · | · | 16.7 | · | · | ·
COc1ccc(CCNC(=O)c2ccc3nc4cc(Cl)ccc4c(=O)n3c2)cc1OC | 0.8 | 5.2 | 11.2 | 2.2 | -17.0 | -2.3 | · | ·
CCCNC(=O)CC(C)=NNC(=O)C(=O)Nc1ccccn1 | · | · | · | · | 7.6 | · | · | ·

Screening data deposited in PubChem by several laboratories.
